Tb PFK inh-1: qHTS Assay to Find Inhibitors of T. brucei phosphofructokinase. T. brucei PFK, ADP-Glo luminescence. Potency, µM (highest dose often 57.5 µM), inactives show at the highest dose activity, negative = inhibition, usual class: inhibitors. 330,000 compounds, 0.17% hits;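 also: 0% = uninhibited 1x PFK enzyme wells and -100% = no-enzyme wells; nearly all actives have a fitted effect of over 60% in size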
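PFK 1.25 nM, F6P 0.5 mM, ATP 0.1 mM, 0.1 M TEA pH 8.0, 5 mM MgCl2, 0.01% Tween20, 0.1% BSA; 45 min RT. ADP-Glo readout. qHTS titration up to 57 uM; curves fitted, compounds curve-classed.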
BCR signal inh: qHTS Assay to Find Inhibitors of Chronic Active B-Cell Receptor Signaling | ABC-DLBCL IkBa-CBG/CBR reporter, luminescence ratio, 4 h | AID 493014, 2011 | 340,000 compounds, 0.05% hits | Potency, µM (titrated, usually from 46.1 µM), without a hit: at the top dose activity change, negative = inhibition, usual class: inhibitors; active = well fitted inhibition curve with a large enough effect in the signal ratio, with a control signal flat, not every such curve was filed as active; inconclusive = small, poorly fitted or top-dose-only effect, or effect the other way, or a change in a side signal; the % refers to the signal ratio;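 also: plate controls were basal doxycycline-induced cells for no effect and cells given 10 µM MG132 for full effect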
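Cell line TMD8 (human ABC DLBCL), stably expressing tet-inducible CBG68-IkBa fusion and CBR; IMDM/0.5% FBS; cpd up to 46 uM; dox induction, 4 h, 37C/5% CO2; dual luminescence; green/red ratio; MG132 control.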
KinaseGlo FLuc: Counterscreen for Luciferase (Kinase-Glo TM) Inhibition; Kinase-Glo luciferase, ATP luminescence, 8 min; Potency, µM (highest dose often 38.3 µM), inactives show top-dose activity change, negative = inhibition, hits mostly inhibitors; Luciferin 4-monooxygenase (Photuris pensylvanica), Q27757; 200,000 compounds, 0.28% hits; also: % is scaled to controls: 0 for no effect and ±100 for the full control effect; nearly all actives have a fitted effect of over 60% in size
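Luminescence was the read-out, taken after 8-minute incubation at ambient temperature. Luciferase turned over luciferin with 10 uM ATP in imidazole pH 7.2 buffer containing KCl, MgCl2, Tween 20 and BSA.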
LMNA splice mod: qHTS Assay for Modulators of Lamin A Splicing; Potency, µM (titrated, usually from 46.1 µM), inactives show at the highest dose ratio change, negative = inhibition, actives largely listed as inhibitors; 200,000 compounds, 0.01% hits; HeLa LMNA splicing GFP/RFP minigene ratio, 48 h; active = well fitted inhibition curve with a large enough effect in the signal ratio, with a control signal flat, not every such curve was filed as active; inconclusive = small, poorly fitted or top-dose-only effect, or effect the other way, or a change in a side signal; the % refers to the signal ratio; also: % is scaled to controls: 0 for no effect and ±100 for the full control effect
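Read-out is the ratio of GFP to DsRed2 object intensity, acquired by 488 nm laser-scanning cytometry on HeLa lamin A-EGFP minigene reporter cells. Compound incubation 48 hrs at 37 °C in Opti-MEM with 2% FBS; DMSO 0.5% final.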
Rango release inh: qHTS Assay for Inhibitors of RanGTP induced Rango (Ran-regulated importin-beta cargo) - Importin beta complex dissociation; Biochemical FRET Rango-importin beta, RanGTP-induced dissociation; 340,000 compounds, 0.071% hits; Potency, µM (series often up to 46.1 µM), inactives show at the highest dose activity change, negative = inhibition; calls by dose curve; also: % of control where 0% means no effect; nearly all actives have a fitted effect of over 45% in size
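FRET read at 45 min, room temperature: inhibitors block the CFP/YFP signal rise when RanGTP (0.6 uM Ran, 2 mM GTP, 0.2 uM RCC1) frees Rango (0.1 uM) from importin beta (0.25 uM). Pre-read after 5 min compound exposure flags interference.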
Rango-impB inh: qHTS Assay for Inhibitors of Rango (Ran-regulated importin-beta cargo) - Importin beta complex formation. Potency, µM (titrated, usually from 92.2 µM), without a hit: top-dose inhibition of complex formation. Importin subunit beta-1 (Homo sapiens), Q14974. 340,000 compounds, 0.031% hits. Rango CFP/YFP FRET sensor + importin beta, 45 min; calls by dose curve;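 also: 0% = DMSO wells and 100% = buffer wells lacking importin beta; nearly all actives have a fitted effect of over 15% in size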
Target sequence (Q14974 whole entry, looked up): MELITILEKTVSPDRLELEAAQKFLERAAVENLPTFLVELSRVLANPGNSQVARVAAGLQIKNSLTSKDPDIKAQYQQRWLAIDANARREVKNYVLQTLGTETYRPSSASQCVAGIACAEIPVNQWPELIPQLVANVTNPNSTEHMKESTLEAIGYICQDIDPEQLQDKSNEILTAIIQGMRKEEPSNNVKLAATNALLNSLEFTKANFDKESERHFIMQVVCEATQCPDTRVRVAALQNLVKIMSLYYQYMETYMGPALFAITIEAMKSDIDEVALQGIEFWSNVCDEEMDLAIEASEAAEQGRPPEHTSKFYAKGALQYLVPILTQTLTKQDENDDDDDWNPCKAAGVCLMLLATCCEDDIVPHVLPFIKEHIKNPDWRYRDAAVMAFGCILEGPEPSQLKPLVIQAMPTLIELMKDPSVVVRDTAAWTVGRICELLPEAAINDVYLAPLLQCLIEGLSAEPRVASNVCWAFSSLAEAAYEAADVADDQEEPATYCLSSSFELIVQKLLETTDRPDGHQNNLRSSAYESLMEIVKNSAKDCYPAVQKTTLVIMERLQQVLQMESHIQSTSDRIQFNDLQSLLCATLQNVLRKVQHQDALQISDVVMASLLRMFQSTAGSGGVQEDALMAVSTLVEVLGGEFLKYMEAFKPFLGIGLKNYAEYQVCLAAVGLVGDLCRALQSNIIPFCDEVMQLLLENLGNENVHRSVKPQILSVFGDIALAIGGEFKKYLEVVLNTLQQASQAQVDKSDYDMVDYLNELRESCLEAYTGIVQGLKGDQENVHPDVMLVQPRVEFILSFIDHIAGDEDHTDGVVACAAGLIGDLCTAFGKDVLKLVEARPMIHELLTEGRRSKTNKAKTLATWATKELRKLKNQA
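FRET biosensor (snurportin 1 IBB flanked by EYFP and cerulean), 50 nM, with compound 5 min, then 0.125 microM importin beta in PBS, 1 mM DTT, 0.02% Tween-20, 0.1% BSA. CFP/YFP ratio read after 45 min at room temperature; pre-read flags interference.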
Tb PFK KinaseGlo: Tb PFK orthogonal confirmatory assay using ATP depletion (Kinase-Glo Plus) as an alternative measure of Tb PFK activity: Hit Validation | AID 504636, 2011 | 1,100 compounds, 47% hits | Potency, µM (highest dose often 57.5 µM), inactives show at the highest dose inhibition | shares compounds with Tb PFK inh-1 | Tb PFK enzyme, ATP depletion, Kinase-Glo Plus luminescence; calls by dose curve; also: nearly all actives have a fitted effect of over 60% in size
Tb PFK inh-2: Inhibitors of T. brucei phosphofructokinase: Hit Validation | purified T. brucei PFK, ADP-Glo luminescence, 45 min | shares compounds with Tb PFK inh-1 | Potency, µM (doses to about 57.5 µM), for inactives: top-dose activity change, negative = inhibition, most hits filed as inhibitors | AID 504637, 2011 | 1,100 compounds, 41% hits;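 also: plate controls were full PFK enzyme control for no effect and no enzyme control for full effect; nearly all actives have a fitted effect of over 60% in size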
An asterisk follows results filed as active; [ ] = remark or other dose. The list is not random: actives were taken first. Their share in the collection is about 0.44%. Unless noted, calls follow the shape of the dose curve; as a rule, active = well fitted curve in the direction sought with a large enough effect; inconclusive = small, poorly fitted or top-dose-only effect, or another doubt; inactive = no such curve, though single readings can be large; an effect the other way counts as inactive or inconclusive. Potency is read from the fitted curve at half-maximal effect.

Screening C=CCN1C(=O)NC(=O)/C(=C/c2ccc(OC)c(COc3ccc(NC(C)=O)cc3)c2)C1=O returned Tb PFK inh-1 -7%, BCR signal inh inconclusive, Rango release inh 1% and Rango-impB inh -1%.
O=C(O)c1ccc(Cl)c(S(=O)(=O)Nc2ccc3cn[nH]c3c2)c1 was read as Tb PFK inh-1 inconclusive, BCR signal inh 9%, KinaseGlo FLuc 7%, LMNA splice mod 0%[46 µM], Rango release inh 2%, Rango-impB inh 0%, Tb PFK KinaseGlo 9% and Tb PFK inh-2 1%.
`COC(=O)C1=C(c2ccc(C(C)=O)cc2)C[C@@H]2CC[C@H]1N2C(=O)NC1CCCCC1` gave Tb PFK inh-1 -1%, BCR signal inh 8%, Rango release inh -5% and Rango-impB inh 1%.
Screening Oc1ccc(C2=Nn3c(nnc3-c3ccco3)SC2)cc1O returned Tb PFK inh-1 7.6µM*, BCR signal inh inconclusive, KinaseGlo FLuc 8%, LMNA splice mod -16%, Rango release inh 4%, Rango-impB inh -1%, Tb PFK KinaseGlo inconclusive and Tb PFK inh-2 inconclusive.
CC(Oc1ccc(Cl)cc1Cl)C(=O)Nc1ccc(S(=O)(=O)Nc2cnc3ccccc3n2)cc1 (centres undefined) was read as Tb PFK inh-1 -5%, BCR signal inh -13%, KinaseGlo FLuc -3%, LMNA splice mod inconclusive, Rango release inh 17% and Rango-impB inh -1%.
`CCN(CC)C(=O)c1ccc(NC(=O)c2cccc(C(F)(F)F)c2)cc1` gave Tb PFK inh-1 0%, BCR signal inh -7%, KinaseGlo FLuc 0%, LMNA splice mod 18%[46 µM], Rango release inh 4% and Rango-impB inh 1%.
`O=C(CN1CC(c2ccccc2)CC1=O)Nc1cccc(F)c1` (centres undefined) gave Tb PFK inh-1 -10%, BCR signal inh 2%, KinaseGlo FLuc 2%, LMNA splice mod 0%, Rango release inh inconclusive and Rango-impB inh 10%.
O=C(O)c1ccc(Cl)c(S(=O)(=O)Nc2cccc(C(=O)Nc3cccc(C(F)(F)F)c3)c2)c1 was read as Tb PFK inh-1 inconclusive, BCR signal inh 3%, KinaseGlo FLuc 5%, Rango release inh 9%, Rango-impB inh -5%, Tb PFK KinaseGlo inconclusive and Tb PFK inh-2 inconclusive.
O=C(N/N=C/c1ccc2c(c1)OCO2)C1COc2ccccc2O1 (centres undefined) was read as Tb PFK inh-1 inconclusive, BCR signal inh -3%, KinaseGlo FLuc -1%, LMNA splice mod 7%, Rango release inh 8%, Rango-impB inh -2%, Tb PFK KinaseGlo 19µM* and Tb PFK inh-2 21µM*.
`O=C(O)CC1OCC=C2CN3CCC45c6ccccc6NC4C1C2CC35` (centres undefined) gave Tb PFK inh-1 2%, BCR signal inh 10%, Rango release inh -1% and Rango-impB inh -3%.
For O=C(NCCCN1CCCCCC1)c1ccc(CS(=O)(=O)Cc2ccccc2F)o1 the results were Tb PFK inh-1 inconclusive, BCR signal inh -10%, KinaseGlo FLuc -1%, LMNA splice mod -11%, Rango release inh 2%, Rango-impB inh 3%, Tb PFK KinaseGlo -31% and Tb PFK inh-2 inconclusive.
Screening CCOC(=O)c1c(NC(=O)C2C3C=CC(C3)C2(C)C(=O)O)sc2c1CCCC2 (centres undefined) returned Tb PFK inh-1 inconclusive, BCR signal inh inconclusive, KinaseGlo FLuc 0%, LMNA splice mod inconclusive, Rango release inh -4%, Rango-impB inh 0%, Tb PFK KinaseGlo inconclusive and Tb PFK inh-2 27µM*.
Fc1ccc(-[n+]2nc(Nc3ccccc3)sc2-c2c(Cl)cccc2Cl)cc1 was read as Tb PFK inh-1 3%, BCR signal inh inconclusive, Rango release inh -4% and Rango-impB inh -2%.
Screening COc1ccc(NS(=O)(=O)c2ccc(C)c(NC(=O)CN3C(=O)NC4(CCCC4)C3=O)c2)cc1 returned Tb PFK inh-1 inconclusive, BCR signal inh 1%, Rango release inh 13%, Rango-impB inh -7%, Tb PFK KinaseGlo -27% and Tb PFK inh-2 inconclusive.
For CC[C@@H](CO)NC(=O)[C@@H]1C=C2c3cccc4[nH]cc(c34)C[C@H]2N(C)C1 the results were LMNA splice mod inconclusive, Rango release inh -10% and Rango-impB inh inconclusive.
Screening CCOC(=O)NCc1ccc(Cl)c(Cl)c1 returned Tb PFK inh-1 30µM*, BCR signal inh -6%, KinaseGlo FLuc 3%, LMNA splice mod 2%, Rango release inh 13%, Rango-impB inh -1%, Tb PFK KinaseGlo 21µM* and Tb PFK inh-2 inconclusive.
`CC1(C)C(C(=O)NN2C(=O)c3ccccc3C2=O)C1(C)C` gave Tb PFK inh-1 -1%, BCR signal inh inconclusive, KinaseGlo FLuc 1%, LMNA splice mod 11%, Rango release inh 2% and Rango-impB inh 2%.
Screening Cc1ccc(NC(=S)NCCc2cnc[nH]2)cc1C returned Tb PFK inh-1 -11%, BCR signal inh -1%, KinaseGlo FLuc -2%, Rango release inh inconclusive and Rango-impB inh inconclusive.
Screening CC(=O)[C@H]1CC[C@H]2[C@@H]3CC[C@H]4C[C@H](O)CC[C@]4(C)[C@H]3C(=O)C[C@]12C returned Tb PFK inh-1 2%, BCR signal inh inconclusive, KinaseGlo FLuc 3%, LMNA splice mod 6%, Rango release inh -11% and Rango-impB inh 1%.
COc1ccc2c(c1)CCC1C2CC[C@@]2(C)C(O)CCC12 (some centres undefined) was read as KinaseGlo FLuc 0% and LMNA splice mod inconclusive.
COC(=O)C1=C(c2ccc(F)cc2F)C[C@@H]2CC[C@H]1N2C(=O)NCc1ccc2c(c1)OCO2 was read as Tb PFK inh-1 -2%, BCR signal inh 7%, Rango release inh -3% and Rango-impB inh -1%.

Screening data from PubChem BioAssay.
